Source: PubChem BioAssay (The Scripps Research Institute Molecular Screening Center)
Rows were chosen to be rich in hits. Some 4.1% of all compounds tested hit in one or more screens of this group.
DAX1 inh-1: blocks DAX1 repression of SF-1 activated StAR promoter | HEK293T StAR-luciferase reporter, SF-1/DAX-1 repression relief | inhibition, % at 6.8 µM | hit rate 1.1% among 370,000 | AID 652010;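 active means inhibition above the mean over all tested compounds plus 3 SD, cut at about 3.6% in these data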;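 further: 0% = DAX-1 cells with DMSO and 100% = cells lacking DAX-1 with DMSO; higher inhibition means more luminescence from relief of DAX-1 repression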
DAX1 inh-2: NR0B1 (DAX1) inhibition; hit rate 0.99% among 340,000; inhibition, % at 6.75 µM; HEK293 Gal4-DAX1 luciferase reporter, luminescence; P51843;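 active means inhibition above the mean over all tested compounds plus 3 SD, cut at about 4.2% in these data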;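 further: 0% = DAX1-transfected cells with DMSO and 100% = empty-vector control cells with DMSO; inhibition shows as a rise in luminescence from relieved DAX1 repression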
Target sequence (P51843 207-470 limits assumed): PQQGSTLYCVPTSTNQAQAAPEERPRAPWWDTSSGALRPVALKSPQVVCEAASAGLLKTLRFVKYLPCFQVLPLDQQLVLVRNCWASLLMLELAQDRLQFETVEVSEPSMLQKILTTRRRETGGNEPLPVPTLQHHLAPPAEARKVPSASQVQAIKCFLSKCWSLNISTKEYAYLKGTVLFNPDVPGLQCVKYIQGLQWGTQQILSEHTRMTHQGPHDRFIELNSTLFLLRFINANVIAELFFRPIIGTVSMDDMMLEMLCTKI
ssDAF-12 act: activates DAF-12 receptor from parasite S. stercoralis; HEK293 ssDAF-12/GRIP1 lit1-tk-luc reporter, luminescence; % of 3 µM dafachronic acid response; activation, % at 6.8 µM; hit rate 1% among 370,000;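 active means activation above the mean over all tested compounds plus 3 SD, cut at about 0.9% in these data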;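 further: 0% = DMSO-only wells and 100% = 3 µM delta7-dafachronic acid wells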
hcDAF12 agonist: activators of H. contortus DAF-12 nuclear receptor. HEK293 hcDAF-12 lit1-tk-luc reporter, luminescence; 0% DMSO, 100% Δ7-dafachronic acid. activation, % at 6.8 µM. hit rate 1.4% among 370,000;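 active means activation above the mean of all tested compounds plus 3 SD, cut at about 5.5% in these data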;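 further: 100% = response to 3 µM Δ7-dafachronic acid high control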
hgDAF-12 ag: activates the H. glycines DAF-12 receptor ligand-binding domain; HEK293 GAL4-hgDAF12 UAS-luciferase reporter, agonist luminescence; normalized to butyrate control; activation, % at 6.8 µM; hit rate 1.8% among 370,000;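 active means activation above a cutoff set at the mean of all screened compounds plus 3 SD, cut at about 10% in these data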;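 further: 0% = DMSO wells and 100% = sodium butyrate wells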
Numbers without * were called inactive; / = no result given.

SMILES | DAX1 inh-1 | DAX1 inh-2 | ssDAF-12 act | hcDAF12 agonist | hgDAF-12 ag
COC(=O)c1cc(C(c2ccccc2O)C2CCCO2)n2cccc(C(C)(C)C)c12 (configuration not stated) | -2 | / | 0 | -4 | 2
CCn1nc(C)c(Br)c1-c1nc(-c2ccc(C)cc2)no1 | 0 | / | 1.0* | 3 | 0
O=C(Nc1nnc(Cc2ccc(Cl)cc2)s1)C1CCCO1 (configuration not stated) | 1 | 2 | -2 | -1 | -2
CC(=O)Nc1ccc(C=NNc2ccc(S(=O)(=O)Nc3ccccc3C(=O)O)cc2[N+](=O)[O-])cc1 | 0 | 1 | -1 | 0 | -1
COc1cc(/C=C2/CC(C)OC2=O)c([N+](=O)[O-])cc1OC (configuration not stated) | 0 | 4.7* | -1 | -2 | 1
CCn1c(SCC(=O)c2c[nH]c3ccccc23)nc2cc(S(=O)(=O)N3CCOCC3)ccc21 | 0 | 2 | -1 | 5.6* | -1
Cc1ccc(NC(=O)OCCCN2C(=O)CCC23CCC(C)CC3)cc1C (configuration not stated) | -1 | / | -1 | 1 | -3
CCOC(=O)[C@@]12CCC3=C1N(CCC3)C(=O)[C@H](CC(=O)NCc1ccccc1)C2 | 0 | / | -1 | 0 | -1
CSc1ccc(S(=O)(=O)N2CCC(C(=O)NCc3cccnc3)CC2)cc1 | 0 | -1 | -1 | -1 | -1
O=C(c1ccccn1)C1CCCN(Cc2nc(Cc3cccc(F)c3)no2)C1 (configuration not stated) | -1 | 4.4* | -1 | -3 | -5
Cc1ccc(Nc2ccccc2)cc1 | 1 | 0 | -1 | 0 | 1
COC(=O)[C@]12C[C@H](CC(=O)NCc3ccccc3)C(=O)N(Cc3cccc4ccccc34)C1=C[C@H](C(C)C)O[C@@H]2C1CC1 | -1 | / | -1 | 0 | 4
CCCCn1c(SCC(=O)NCCOC)nc2ccc(N3CCOCC3)cc2c1=O | 0 | 4.8* | -1 | -2 | -2
C=CCn1c(SCCN2CCCCC2)nc2c1c(=O)[nH]c(=O)n2C | 1 | 0 | -1 | -2 | -2
Cc1c(Cl)cccc1N1C(=O)CC(NNC(=O)c2cccs2)C1=O (configuration not stated) | 1 | 0 | 0 | 4 | 10*
COCCOc1ccc(C(F)(F)F)cc1NC(=O)c1ccccc1F | 0 | 1 | -1 | 4 | 1
COc1ccc(-c2ccc(C(=O)Nc3ccc4c(c3)OCO4)c3occc23)c(C)c1 | 3 | / | 0 | 3 | 13*
Fc1cccc(F)c1[B-](F)(F)F | 1 | 0 | -1 | -1 | 11*
O=C(Cn1nc(Br)nc1Br)c1ccccc1 | 0 | 3 | -1 | -3 | 0
CCc1sc(C(=O)Nc2nc(-c3ccccn3)cs2)cc1C | / | -2 | / | / | /
COc1ccc(CC2(CO)CCN(Cc3cnn(C)c3C)CC2)cc1 | -1 | 4.9* | -2 | -1 | 1
CCC(=O)NC(=S)Nc1cccc(Cl)c1N1CCCCC1 | -2 | -1 | -2 | -3 | -2
O=C(O)c1ccc2c3c(cccc13)C(=O)N(c1cccc3ccccc13)C2=O | 0 | 4.5* | -1 | 3 | 1
O=C(N/N=C/c1c[nH]c2ccccc12)c1ccc(Cl)cc1 | 1 | 2 | 1 | 3 | 7
CCCN1CCN(CCCNC(=O)c2cc3c(=O)n(C)c4ccccc4c3n2C)CC1 | 2 | 8.4* | -1 | 1 | 0
SMILES | DAX1 inh-1 | DAX1 inh-2 | ssDAF-12 act | hcDAF12 agonist | hgDAF-12 ag
CC1(C)CC(=O)C(N=Nc2cccc([N+](=O)[O-])c2)=C(O)C1 | 0 | 6.1* | 0 | 1 | 0
COc1ccc(C(=O)N[C@H](C(=O)Nc2nc3ccccc3[nH]2)C(C)C)cc1 | 1 | 2 | 0 | 3 | 13*
Cc1ccc2nc(SCC(=O)c3ccc4c(c3)OCO4)[nH]c2c1 | 1 | 0 | 0 | -1 | 3
O=C(NCCc1ccc(Cl)cc1)C1CCCN1C(=O)Nc1ccc(F)cc1 (configuration not stated) | 0 | -1 | -2 | -1 | 1
O=C(Nc1ccc2nn(-c3ccccc3)nc2c1)c1cccnc1 | 1 | 0 | -1 | -1 | 3
CCOC(=O)[C@@]12CCCC=C1N(CCc1ccc(Cl)cc1)C(=O)[C@H]2CC(=O)NCC1CCCCC1 | 0 | / | -2 | -3 | 1
COC(=O)C1=C(C)N(c2ccc(OC)cc2)C(C)=C(C(=O)OC)C1c1ccccc1 | 0 | 4.9* | 0 | 1 | 0
O=C(CCc1nc(-c2ccccc2F)no1)NCCc1ccc(F)cc1 | 1 | / | -1 | 1 | -2
COc1ccc(C)cc1-n1nnnc1SC/C(O)=C(\C#N)c1nc2ccccc2[nH]1 | 0 | 1 | -1 | 2 | -1
